# Experimental data: paper PMC7862700, “An all-to-all approach to the identification of sequence-specific readers for epigenetic DNA modifications on cytosine”
# How the values were obtained:
# Experiment in all cases: DAPPL (digital affinity profiling via proximity ligation, sequencing); 10 mM Tris-HCl pH 7.5, 50 mM NaCl, 1 mM DTT, 4% glycerol, room temperature, 30 min; GST-TFs on glutathione beads, 16-mer random dsDNA library, 0.1% formaldehyde crosslink after washing; high values mean tight binding
# Details in all cases: protein: recombinant; tags: N-terminal GST; dsDNA, one strand shown
# GABPA = biological target: T1, GABPA (Homo sapiens, UniProt Q06546 1-454)
# T1 sequence: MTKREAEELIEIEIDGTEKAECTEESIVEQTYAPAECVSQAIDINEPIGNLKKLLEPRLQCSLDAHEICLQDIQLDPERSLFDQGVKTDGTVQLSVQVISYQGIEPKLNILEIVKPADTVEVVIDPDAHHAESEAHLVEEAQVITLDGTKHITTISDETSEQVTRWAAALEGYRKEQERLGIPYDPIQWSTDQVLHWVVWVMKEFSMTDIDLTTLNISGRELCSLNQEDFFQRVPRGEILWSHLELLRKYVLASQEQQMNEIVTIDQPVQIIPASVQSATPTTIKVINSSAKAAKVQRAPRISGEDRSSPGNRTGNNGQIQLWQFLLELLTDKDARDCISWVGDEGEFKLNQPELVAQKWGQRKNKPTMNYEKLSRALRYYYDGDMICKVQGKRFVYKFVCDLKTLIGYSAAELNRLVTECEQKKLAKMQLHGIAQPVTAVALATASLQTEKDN
# Procedure, shortened: (§1)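 Pools were built from human transcription factors expressed in yeast as GST fusions, captured on glutathione beads and DNA-barcoded, along with a tag-only sample. Incubation with 200 nmole of a 16-mer random double-stranded DNA library lasted 30 min at room temperature in Tris/NaCl/DTT/glycerol buffer, and was followed by washing, 0.1% formaldehyde crosslinking, proximity ligation, PCR amplification and Illumina NextSeq500 sequencing. Binding signal is the quotient of each hexamer's read frequency for a factor and its frequency for the tag-only sample.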
# ETV5 = ETV5 (Homo sapiens, UniProt P41161 1-510)
# Procedure, shortened: as §1
# ELF3 = biological target: T2, ELF3 (Homo sapiens, UniProt P78545 1-371)
# T2 sequence: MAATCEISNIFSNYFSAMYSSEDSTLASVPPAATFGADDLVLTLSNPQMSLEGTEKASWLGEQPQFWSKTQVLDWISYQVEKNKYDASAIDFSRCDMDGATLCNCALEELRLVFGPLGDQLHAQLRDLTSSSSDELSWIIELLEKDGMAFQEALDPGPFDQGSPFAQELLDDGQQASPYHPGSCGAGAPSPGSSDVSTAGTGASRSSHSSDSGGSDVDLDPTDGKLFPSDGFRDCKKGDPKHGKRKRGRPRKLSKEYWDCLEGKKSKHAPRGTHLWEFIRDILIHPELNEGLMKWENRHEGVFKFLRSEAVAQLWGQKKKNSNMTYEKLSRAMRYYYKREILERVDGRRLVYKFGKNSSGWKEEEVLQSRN
# Procedure, shortened: as §1
# ETV3 = biological target: T3, ETV3 (Homo sapiens, UniProt P41162-2 1-143)
# T3 sequence: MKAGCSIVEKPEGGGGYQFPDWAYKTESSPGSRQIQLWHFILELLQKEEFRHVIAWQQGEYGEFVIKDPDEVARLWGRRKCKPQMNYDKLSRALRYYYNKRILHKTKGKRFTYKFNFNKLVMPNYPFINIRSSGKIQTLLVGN
# Procedure, shortened: as §1
# ELK1 = biological target: T4, ELK1 (Homo sapiens, UniProt P19419 1-428)
# T4 sequence: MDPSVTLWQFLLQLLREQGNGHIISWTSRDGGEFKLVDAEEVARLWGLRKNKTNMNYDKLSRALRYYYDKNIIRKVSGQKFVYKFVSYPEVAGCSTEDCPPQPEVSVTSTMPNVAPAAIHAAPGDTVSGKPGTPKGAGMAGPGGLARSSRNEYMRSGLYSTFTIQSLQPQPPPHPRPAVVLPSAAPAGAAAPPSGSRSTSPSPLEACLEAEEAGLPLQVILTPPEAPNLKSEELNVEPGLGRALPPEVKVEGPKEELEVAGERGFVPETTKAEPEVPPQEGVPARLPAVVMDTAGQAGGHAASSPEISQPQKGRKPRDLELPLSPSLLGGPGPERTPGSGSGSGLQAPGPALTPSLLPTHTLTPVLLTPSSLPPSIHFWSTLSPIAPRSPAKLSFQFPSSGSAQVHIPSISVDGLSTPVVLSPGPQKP
# Procedure, shortened: as §1
# ERG = biological target: T5, ERG (Homo sapiens, UniProt P11308 1-479)
# T5 sequence: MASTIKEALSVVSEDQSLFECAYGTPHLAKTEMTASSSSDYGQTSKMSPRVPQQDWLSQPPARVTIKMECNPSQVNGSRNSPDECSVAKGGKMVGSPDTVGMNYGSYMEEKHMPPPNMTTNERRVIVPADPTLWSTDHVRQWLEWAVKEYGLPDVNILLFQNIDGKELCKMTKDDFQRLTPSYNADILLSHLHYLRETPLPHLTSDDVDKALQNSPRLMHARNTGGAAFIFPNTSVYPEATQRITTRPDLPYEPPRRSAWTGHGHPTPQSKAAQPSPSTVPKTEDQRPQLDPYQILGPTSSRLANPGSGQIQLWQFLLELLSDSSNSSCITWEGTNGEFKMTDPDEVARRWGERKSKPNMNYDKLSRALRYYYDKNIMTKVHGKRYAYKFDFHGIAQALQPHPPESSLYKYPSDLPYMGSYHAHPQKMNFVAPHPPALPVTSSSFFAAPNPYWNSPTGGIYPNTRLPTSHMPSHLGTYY
# Procedure, shortened: as §1
# ELF1 = ELF1 (Homo sapiens, UniProt P32519 1-619)
# Procedure, shortened: as §1
# EHF = biological target: T6, EHF (Homo sapiens, UniProt Q9NZC4 1-300)
# T6 sequence: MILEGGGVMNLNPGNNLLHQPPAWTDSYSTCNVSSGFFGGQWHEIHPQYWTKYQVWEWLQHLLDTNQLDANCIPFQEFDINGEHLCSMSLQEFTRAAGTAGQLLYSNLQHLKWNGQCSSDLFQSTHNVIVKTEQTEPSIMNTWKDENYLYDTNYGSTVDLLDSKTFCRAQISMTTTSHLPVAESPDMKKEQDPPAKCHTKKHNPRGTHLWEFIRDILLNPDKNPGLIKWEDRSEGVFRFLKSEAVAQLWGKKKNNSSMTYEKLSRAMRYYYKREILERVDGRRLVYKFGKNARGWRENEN
# Procedure, shortened: as §1
# SPI1 = SPI1 (Homo sapiens, UniProt P17947 1-270)
# Procedure, shortened: as §1
# SPIB = SPIB (Homo sapiens, UniProt Q01892 1-262)
# Procedure, shortened: as §1
# FEV = biological target: T7, FEV (Homo sapiens, UniProt Q99581 1-238)
# T7 sequence: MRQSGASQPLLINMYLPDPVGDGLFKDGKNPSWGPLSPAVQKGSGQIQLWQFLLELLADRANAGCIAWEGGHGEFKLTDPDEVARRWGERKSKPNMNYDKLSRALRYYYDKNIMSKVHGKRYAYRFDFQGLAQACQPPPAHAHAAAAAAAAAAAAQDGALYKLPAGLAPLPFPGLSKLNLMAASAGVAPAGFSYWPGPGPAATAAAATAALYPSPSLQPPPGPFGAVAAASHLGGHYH
# Procedure, shortened: as §1
# ELF4 = ELF4 (Homo sapiens, UniProt Q99607 1-663)
# Procedure, shortened: as §1
# ELK4 = biological target: T8, ELK4 (Homo sapiens, UniProt P28324-2 1-405)
# T8 sequence: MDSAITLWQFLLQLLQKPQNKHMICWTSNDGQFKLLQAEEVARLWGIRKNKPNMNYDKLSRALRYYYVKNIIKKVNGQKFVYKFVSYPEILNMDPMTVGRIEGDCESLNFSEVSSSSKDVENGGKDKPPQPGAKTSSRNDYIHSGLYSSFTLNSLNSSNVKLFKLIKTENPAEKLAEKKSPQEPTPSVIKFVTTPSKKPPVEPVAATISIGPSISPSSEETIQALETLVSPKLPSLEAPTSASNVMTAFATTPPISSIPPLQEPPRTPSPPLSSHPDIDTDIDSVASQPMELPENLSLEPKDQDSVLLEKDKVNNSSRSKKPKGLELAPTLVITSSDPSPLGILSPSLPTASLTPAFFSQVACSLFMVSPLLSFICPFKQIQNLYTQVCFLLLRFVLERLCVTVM
# Procedure, shortened: as §1
# ETV1 = ETV1 (Homo sapiens, UniProt P50549 1-477)
# Procedure, shortened: as §1
# ERF = biological target: T9, ERF (Homo sapiens, UniProt P50548 1-548)
# T9 sequence: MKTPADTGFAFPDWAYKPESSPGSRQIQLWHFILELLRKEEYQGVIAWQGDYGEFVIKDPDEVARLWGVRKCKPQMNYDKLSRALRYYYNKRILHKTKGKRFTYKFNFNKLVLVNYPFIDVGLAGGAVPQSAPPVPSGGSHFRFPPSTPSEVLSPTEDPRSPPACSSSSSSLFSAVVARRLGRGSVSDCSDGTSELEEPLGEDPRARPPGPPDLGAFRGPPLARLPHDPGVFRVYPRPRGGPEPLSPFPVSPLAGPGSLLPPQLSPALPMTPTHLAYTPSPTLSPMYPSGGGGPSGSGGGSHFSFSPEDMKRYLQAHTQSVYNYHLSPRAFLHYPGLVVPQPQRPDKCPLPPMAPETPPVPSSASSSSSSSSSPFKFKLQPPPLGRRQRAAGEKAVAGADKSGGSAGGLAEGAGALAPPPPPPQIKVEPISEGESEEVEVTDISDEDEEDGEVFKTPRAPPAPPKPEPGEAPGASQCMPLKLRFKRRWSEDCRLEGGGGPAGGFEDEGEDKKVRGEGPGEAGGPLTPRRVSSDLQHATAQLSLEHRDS
# Procedure, shortened: as §1
# ETV3L = biological target: T10, ETV3L (Homo sapiens, UniProt Q6ZN32 1-361)
# T10 sequence: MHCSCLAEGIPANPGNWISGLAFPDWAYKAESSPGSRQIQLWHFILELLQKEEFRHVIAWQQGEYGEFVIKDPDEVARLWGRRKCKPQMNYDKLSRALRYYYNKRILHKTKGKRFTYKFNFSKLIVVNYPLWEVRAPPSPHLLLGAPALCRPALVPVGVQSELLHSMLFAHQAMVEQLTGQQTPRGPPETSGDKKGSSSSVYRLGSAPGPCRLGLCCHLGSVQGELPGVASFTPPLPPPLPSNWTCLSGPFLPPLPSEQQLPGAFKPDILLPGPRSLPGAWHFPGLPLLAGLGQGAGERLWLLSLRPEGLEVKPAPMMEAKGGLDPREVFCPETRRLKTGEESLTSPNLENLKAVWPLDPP
# Procedure, shortened: as §1
# ETS2 = biological target: T11, ETS2 (Homo sapiens, UniProt P15036 1-469)
# T11 sequence: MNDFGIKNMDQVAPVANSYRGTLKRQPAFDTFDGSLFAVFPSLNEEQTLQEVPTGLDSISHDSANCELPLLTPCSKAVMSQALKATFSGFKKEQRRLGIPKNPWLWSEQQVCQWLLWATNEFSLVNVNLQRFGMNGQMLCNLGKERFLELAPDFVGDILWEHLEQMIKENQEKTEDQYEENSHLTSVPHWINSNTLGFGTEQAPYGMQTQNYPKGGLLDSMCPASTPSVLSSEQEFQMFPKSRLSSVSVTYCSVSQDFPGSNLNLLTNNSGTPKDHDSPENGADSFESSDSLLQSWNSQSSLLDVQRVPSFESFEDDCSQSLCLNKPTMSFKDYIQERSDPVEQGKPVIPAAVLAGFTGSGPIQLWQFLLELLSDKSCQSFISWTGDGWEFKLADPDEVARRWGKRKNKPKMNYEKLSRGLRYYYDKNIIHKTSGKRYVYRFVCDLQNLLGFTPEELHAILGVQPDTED
# Procedure, shortened: as §1
# ETV7 = biological target: T12, ETV7 (Homo sapiens, UniProt Q9Y603 1-341)
# T12 sequence: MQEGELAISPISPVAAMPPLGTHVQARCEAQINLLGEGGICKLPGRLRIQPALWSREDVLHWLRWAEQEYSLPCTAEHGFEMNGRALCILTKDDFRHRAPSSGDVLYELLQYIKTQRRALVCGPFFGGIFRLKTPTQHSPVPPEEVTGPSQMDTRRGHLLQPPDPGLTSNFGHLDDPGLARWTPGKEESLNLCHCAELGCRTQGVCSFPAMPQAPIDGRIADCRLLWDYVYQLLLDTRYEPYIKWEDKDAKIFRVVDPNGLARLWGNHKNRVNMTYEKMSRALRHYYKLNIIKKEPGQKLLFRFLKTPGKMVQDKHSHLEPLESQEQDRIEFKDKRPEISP
# Procedure, shortened: as §1
# ETV6 = ETV6 (Homo sapiens, UniProt P41212 1-452)
# Procedure, shortened: as §1
# ETV5, sequence (P41161 whole entry): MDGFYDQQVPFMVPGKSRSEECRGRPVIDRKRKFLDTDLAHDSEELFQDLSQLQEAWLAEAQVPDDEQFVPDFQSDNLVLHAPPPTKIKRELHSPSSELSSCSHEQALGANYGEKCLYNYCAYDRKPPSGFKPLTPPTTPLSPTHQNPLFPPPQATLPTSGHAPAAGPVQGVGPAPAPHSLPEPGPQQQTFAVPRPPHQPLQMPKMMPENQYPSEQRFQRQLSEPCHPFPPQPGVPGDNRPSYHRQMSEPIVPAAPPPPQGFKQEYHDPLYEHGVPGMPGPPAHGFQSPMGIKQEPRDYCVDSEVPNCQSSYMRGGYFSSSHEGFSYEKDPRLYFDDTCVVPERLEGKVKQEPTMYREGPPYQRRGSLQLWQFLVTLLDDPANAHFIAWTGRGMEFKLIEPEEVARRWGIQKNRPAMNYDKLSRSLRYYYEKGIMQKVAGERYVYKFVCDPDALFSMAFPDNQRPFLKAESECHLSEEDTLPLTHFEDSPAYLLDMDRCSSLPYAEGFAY
# ELF4, sequence (Q99607 whole entry): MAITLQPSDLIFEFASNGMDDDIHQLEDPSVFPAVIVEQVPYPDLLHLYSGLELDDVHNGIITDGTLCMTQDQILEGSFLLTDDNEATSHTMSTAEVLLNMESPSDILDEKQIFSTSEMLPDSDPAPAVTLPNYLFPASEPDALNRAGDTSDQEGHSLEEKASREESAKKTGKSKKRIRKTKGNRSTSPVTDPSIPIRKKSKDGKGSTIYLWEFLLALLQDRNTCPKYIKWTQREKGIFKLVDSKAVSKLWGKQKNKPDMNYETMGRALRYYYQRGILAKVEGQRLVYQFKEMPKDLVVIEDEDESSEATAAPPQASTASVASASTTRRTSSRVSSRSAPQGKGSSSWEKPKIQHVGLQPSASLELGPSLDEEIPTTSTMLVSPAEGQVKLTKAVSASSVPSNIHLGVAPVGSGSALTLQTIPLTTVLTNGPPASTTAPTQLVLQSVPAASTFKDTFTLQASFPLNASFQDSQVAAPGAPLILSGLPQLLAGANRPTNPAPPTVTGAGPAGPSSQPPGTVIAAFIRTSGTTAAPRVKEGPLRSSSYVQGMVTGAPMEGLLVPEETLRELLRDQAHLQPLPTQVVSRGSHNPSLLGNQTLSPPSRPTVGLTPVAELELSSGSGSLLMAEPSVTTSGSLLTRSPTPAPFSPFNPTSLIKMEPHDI
# ETV6, sequence (P41212 whole entry): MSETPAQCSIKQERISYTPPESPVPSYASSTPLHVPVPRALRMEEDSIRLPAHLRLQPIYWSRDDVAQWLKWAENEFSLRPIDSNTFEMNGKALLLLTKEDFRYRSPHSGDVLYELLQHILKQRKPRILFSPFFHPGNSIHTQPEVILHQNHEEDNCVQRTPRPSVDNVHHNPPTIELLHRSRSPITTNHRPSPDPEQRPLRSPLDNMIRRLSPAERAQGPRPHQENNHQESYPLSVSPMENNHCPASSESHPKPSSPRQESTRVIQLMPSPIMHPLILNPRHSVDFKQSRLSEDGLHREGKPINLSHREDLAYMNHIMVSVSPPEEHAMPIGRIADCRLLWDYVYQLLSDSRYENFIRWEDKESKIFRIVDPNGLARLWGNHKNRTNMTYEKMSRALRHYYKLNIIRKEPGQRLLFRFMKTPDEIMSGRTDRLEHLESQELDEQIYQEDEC
# SPIB, sequence (Q01892 whole entry): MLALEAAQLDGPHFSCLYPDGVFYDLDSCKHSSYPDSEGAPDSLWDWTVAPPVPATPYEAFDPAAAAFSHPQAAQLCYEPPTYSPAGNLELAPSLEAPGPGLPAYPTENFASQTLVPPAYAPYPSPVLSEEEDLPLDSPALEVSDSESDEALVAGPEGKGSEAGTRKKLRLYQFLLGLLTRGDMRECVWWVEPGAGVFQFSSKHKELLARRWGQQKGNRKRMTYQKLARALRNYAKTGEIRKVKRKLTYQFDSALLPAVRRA
# ETV1, sequence (P50549 whole entry): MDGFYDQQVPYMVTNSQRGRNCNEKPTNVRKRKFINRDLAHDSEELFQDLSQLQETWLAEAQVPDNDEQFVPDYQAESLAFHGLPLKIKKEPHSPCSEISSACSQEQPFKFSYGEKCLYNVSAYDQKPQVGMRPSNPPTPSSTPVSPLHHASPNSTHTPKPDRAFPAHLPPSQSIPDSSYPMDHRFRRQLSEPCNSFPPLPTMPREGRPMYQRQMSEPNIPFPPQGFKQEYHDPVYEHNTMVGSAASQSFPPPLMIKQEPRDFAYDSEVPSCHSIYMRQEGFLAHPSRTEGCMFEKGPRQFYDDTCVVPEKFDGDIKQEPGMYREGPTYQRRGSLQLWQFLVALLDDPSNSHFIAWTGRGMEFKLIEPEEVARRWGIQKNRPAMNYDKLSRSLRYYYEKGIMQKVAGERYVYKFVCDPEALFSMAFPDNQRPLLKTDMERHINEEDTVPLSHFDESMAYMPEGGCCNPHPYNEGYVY
# ELF1, sequence (P32519 whole entry): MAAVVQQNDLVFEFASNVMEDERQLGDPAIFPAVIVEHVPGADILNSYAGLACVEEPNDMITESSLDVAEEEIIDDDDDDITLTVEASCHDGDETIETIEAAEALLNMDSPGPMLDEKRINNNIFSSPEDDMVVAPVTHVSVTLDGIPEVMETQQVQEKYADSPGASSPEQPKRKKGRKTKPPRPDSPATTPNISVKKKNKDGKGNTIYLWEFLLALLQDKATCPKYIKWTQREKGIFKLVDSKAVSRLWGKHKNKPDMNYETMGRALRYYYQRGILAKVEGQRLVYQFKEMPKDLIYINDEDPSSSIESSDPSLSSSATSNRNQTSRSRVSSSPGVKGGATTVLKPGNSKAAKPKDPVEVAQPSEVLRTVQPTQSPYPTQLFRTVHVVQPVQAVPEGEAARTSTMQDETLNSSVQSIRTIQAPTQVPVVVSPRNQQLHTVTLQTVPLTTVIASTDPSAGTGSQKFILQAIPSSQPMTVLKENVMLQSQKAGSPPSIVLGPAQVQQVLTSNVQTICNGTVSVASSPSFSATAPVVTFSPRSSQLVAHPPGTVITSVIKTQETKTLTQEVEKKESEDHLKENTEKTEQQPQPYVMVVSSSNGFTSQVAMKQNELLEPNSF
Sequence,binding signal (GABPA),binding signal (ETV5),binding signal (ELF3),binding signal (ETV3),binding signal (ELK1),binding signal (ERG),binding signal (ELF1),binding signal (EHF),binding signal (SPI1),binding signal (SPIB),binding signal (FEV),binding signal (ELF4),binding signal (ELK4),binding signal (ETV1),binding signal (ERF),binding signal (ETV3L),binding signal (ETS2),binding signal (ETV7),binding signal (ETV6)
GAGCTT,"1.08 fold enrichment (6-mer frequency, TF over GST control)","1.04 fold enrichment (6-mer frequency, TF over GST control)","1.04 fold enrichment (6-mer frequency, TF over GST control)","1.03 fold enrichment (6-mer frequency, TF over GST control)",–,–,–,–,–,–,–,–,–,–,–,–,–,–,–
GCGTCT,"1.02 fold enrichment (6-mer frequency, TF over GST control)","1.04 fold enrichment (6-mer frequency, TF over GST control)","1.34 fold enrichment (6-mer frequency, TF over GST control)","1.11 fold enrichment (6-mer frequency, TF over GST control)","1.05 fold enrichment (6-mer frequency, TF over GST control)","1.08 fold enrichment (6-mer frequency, TF over GST control)","1.08 fold enrichment (6-mer frequency, TF over GST control)","1.08 fold enrichment (6-mer frequency, TF over GST control)","1.04 fold enrichment (6-mer frequency, TF over GST control)","1.19 fold enrichment (6-mer frequency, TF over GST control)","1.08 fold enrichment (6-mer frequency, TF over GST control)","1.04 fold enrichment (6-mer frequency, TF over GST control)","1.11 fold enrichment (6-mer frequency, TF over GST control)","1.18 fold enrichment (6-mer frequency, TF over GST control)","1.12 fold enrichment (6-mer frequency, TF over GST control)","1.1 fold enrichment (6-mer frequency, TF over GST control)","1.04 fold enrichment (6-mer frequency, TF over GST control)","1.1 fold enrichment (6-mer frequency, TF over GST control)","1.04 fold enrichment (6-mer frequency, TF over GST control)"
